Experimental data: PubChem BioAssay (NCATS)
Inconclusive results are not listed. Where a call stands in place of a potency, no number is given. Calls of active or inactive are those of the source. The call rests on the fitted dose curve; in most records, active means well fitted inhibition curve with a large enough effect; inconclusive means small, poorly fitted or top-dose-only effect; inactive means flat fitted curve, though single readings scatter.

Each compound was assayed against Calcium and integrin-binding protein 1 (Homo sapiens) (UniProt Q99828) (assay: Primary qHTS for Identification of Calcium Integrin Binding Protein 1 (CIB1) Competitor (AID 1508620; further: top concentration of the series differs between compounds)). Settings: CIB1-GST / FITC-alphaIIb peptide fluorescence polarization; series mostly up to 114 µM.
Chain of Calcium and integrin-binding protein 1 (Homo sapiens) (Q99828 whole entry, looked up): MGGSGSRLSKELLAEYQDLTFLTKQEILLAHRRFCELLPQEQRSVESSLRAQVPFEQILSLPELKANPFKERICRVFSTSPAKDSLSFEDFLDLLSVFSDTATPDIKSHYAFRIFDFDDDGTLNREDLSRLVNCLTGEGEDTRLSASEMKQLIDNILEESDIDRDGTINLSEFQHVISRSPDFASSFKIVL
Summary of the method: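 Fluorescence polarization competition: GST-tagged CIB1 (1 uM final) preincubated with compound 15 min at room temperature, then FITC-labelled alphaIIb peptide (100 nM final) added. After 15 min at room temperature, polarization read at Ex 480/Em 540.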

Compound	Potency
CC(C)(C)Cc1nnc(NC(=O)CSc2ccccc2)s1	inactive
Cn1c2cc(B(O)O)sc2c2cnn(Cc3c(F)cccc3Cl)c(=O)c21	inactive
Cc1ccc(CNc2ccc(N3CCOCC3)cc2)cc1	inactive
COc1ccc(OCc2cc(C3Nc4ccccc4C(=O)N3Cc3ccccc3)ccc2OC)cc1 (configuration not stated)	inactive
O=S(=O)(Nc1ccc(-c2ccccc2)cc1)c1ccc(NCc2ccc(Br)cc2O)cc1	inactive
CCOc1ccc(NC(=O)Nc2ccc(-c3nc4ccccc4[nH]3)cc2)cc1	inactive
Cn1c2cc(C#N)sc2c2cnn(Cc3ccc(F)cc3)c(=O)c21	inactive
O=C(CCc1ccccc1)Nc1cccc([S+](=O)([O-])Nc2ccccc2F)c1	inactive
CNc1nnc(-c2cccc3ccccc23)s1	inactive
O=C(Nc1ccc(Br)cc1)Nc1nnc(-c2ccncc2)s1	inactive
CCOc1ccc(CCNC(=O)c2cc3ccccc3n2Cc2cc(C)cc(C)n2)cc1OCC	inactive
CS(=O)(=O)Nc1cccc(-c2cc(F)c(S(=O)(=O)N3CCN(S(=O)(=O)c4ccc5c(c4)OCCO5)CC3)cc2F)c1	inactive
O=C(Cc1ccc2ccccc2c1)Nc1nnc(-c2ccncc2)s1	inactive
CCOc1ccc(C(=O)Nc2ccc(-c3nn[nH]n3)cc2)cc1[N+](=O)[O-]	inactive
CNc1nc(-c2cccc3ccccc23)ccc1C#N	inactive
O=C1CCCC2=C1C(c1[nH]ncc1Cl)N=C(c1nc3ccccc3o1)N2 (configuration not stated)	inactive
Cn1c2ccsc2c2ncn(Cc3ccc(F)cc3)c(=O)c21	inactive
Cc1cnc(N2CCC(C(N)=O)CC2)nc1-c1cccc(N(C)C)c1	inactive
Cc1cccc(NC(=O)c2cnn3c(C)cc(C)nc23)c1	inactive
Cc1ccc(OC2=NS(=O)(=O)c3ccccc32)cc1	inactive
CCCCNC(=S)NCCCN(Cc1ccc(Cl)c(Cl)c1)c1ccc(Br)cn1	inactive
Cc1ccc(NS(=O)(=O)c2ccc3c(c2)CCC(=O)N3C)cc1Cl	inactive
